# Results filed as inconclusive are left out. Entries that show only a call come without a potency. Activity calls are given as the source filed them. Calls come from the whole dose curve; as a rule, active = well fitted inhibition curve with a large enough effect; inconclusive = small, poorly fitted or top-dose-only effect; inactive = flat fitted curve, though single readings scatter.
# Assays:
# Experiment in all cases: qHTS profiling for inhibitors of Plasmodium falciparum proliferation (AID 504749); note: nearly all actives have a fitted effect of over 60% in size
# Settings in all cases: P. falciparum in erythrocytes, SYBR Green DNA, 72 h; series mostly up to 28.7 µM
# CP266 = tested on: CP266
# Procedure, shortened: (§1)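 Parasite proliferation within erythrocytes, 72 h exposure. Endpoint: SYBR Green I fluorescence after overnight lysis at room temperature. Controls: 0.29 uM artemisinin, DMSO.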
# CP268 = tested on: CP268
# Procedure, shortened: as §1
# CP269 = tested on: CP269
# Procedure, shortened: as §1
# CP291 = tested on: CP291
# Procedure, shortened: as §1
# CP305 = tested on: CP305
# Procedure, shortened: as §1
# CP315 = tested on: CP315
# Procedure, shortened: as §1
# CP325 = tested on: CP325
# Procedure, shortened: as §1
# CP329 = tested on: CP329
# Procedure, shortened: as §1
# CP286 = tested on: CP286
# Procedure, shortened: as §1
# CP297 = tested on: CP297
# Procedure, shortened: as §1
# Potency is the fitted concentration of half-maximal effect.
SMILES,Potency (CP266),Potency (CP268),Potency (CP269),Potency (CP291),Potency (CP305),Potency (CP315),Potency (CP325),Potency (CP329),Potency (CP286),Potency (CP297)
CCC1C(C)=NN=C(c2ccc(OC)c(OC)c2)c2cc(OC)c(OC)cc21 (stereo not drawn),inactive,inactive,inactive,inactive,inactive,inactive,inactive,inactive,–,–
c1ccc2cc(CC3=NCCN3)ccc2c1,–,inactive,inactive,inactive,inactive,inactive,inactive,inactive,inactive,inactive
C=CCN1CC[C@]23c4c5ccc(O)c4O[C@H]2[C@@H](O)C=C[C@H]3[C@H]1C5,–,inactive,inactive,inactive,inactive,inactive,inactive,inactive,inactive,inactive
CCC1(CC)C(=O)NC(=O)N(C)C1=O,–,inactive,inactive,inactive,inactive,inactive,inactive,inactive,inactive,inactive
NCC(O)c1cccc(O)c1 (stereo not drawn),–,inactive,inactive,inactive,inactive,inactive,inactive,inactive,inactive,inactive
CCOc1ccc2c3c1O[C@H]1[C@@H](O)C=C[C@H]4[C@@H](C2)N(C)CC[C@@]341,inactive,–,–,–,–,–,–,inactive,inactive,15.1 µM (active)
C/C(=C\c1csc(C)n1)[C@@H]1C[C@@H]2O[C@]2(C)CCC[C@H](C)[C@H](O)[C@@H](C)C(=O)C(C)(C)[C@@H](O)CC(=O)O1,–,–,0.0038 µM (active),0.0021 µM (active),–,0.0024 µM (active),0.0027 µM (active),0.0034 µM (active),0.0018 µM (active),0.0043 µM (active)
Oc1cccc[c]1[Hg][Cl],9.53 µM (active),7.57 µM (active),4.26 µM (active),10.7 µM (active),6.01 µM (active),–,12 µM (active),9.53 µM (active),7.94 µM (active),13.5 µM (active)
COc1ccc2c3c1O[C@H]1C(=O)CC[C@H]4[C@@H](C2)N(C)CC[C@]314,–,inactive,inactive,inactive,inactive,inactive,inactive,inactive,inactive,inactive
